High-throughput results deposited in PubChem by NMMLSC.
A selection: hits, their analogues and other compounds. The true share with any hit is near 0.4%.
Cdc42 wt: human Cdc42 wildtype GTP binding change, either direction. P60953. GST-Cdc42 beads, Bodipy-GTP binding, flow cytometry; actives lie on both sides. percent activity (GTP binding), % at 10 µM. 190,000 compounds, 0.2% hits;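 active = percent activity GTP binding at least 20 points away from the 100% baseline, either down as inhibitor or up as activator; inconclusive = compound flagged as likely green fluorescent from well-wide comparison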;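 note: median bead fluorescence of bound Bodipy-FL-GTP at 100 nM; below 100% means less GTP binding so inhibitor and above means activator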
Target sequence (P60953 whole entry, looked up): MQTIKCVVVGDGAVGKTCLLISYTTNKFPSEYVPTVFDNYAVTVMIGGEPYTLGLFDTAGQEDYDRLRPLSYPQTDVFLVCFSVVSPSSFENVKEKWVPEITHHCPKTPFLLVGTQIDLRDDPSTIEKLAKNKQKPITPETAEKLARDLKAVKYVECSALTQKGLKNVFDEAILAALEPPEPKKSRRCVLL
HRas wt GTP: modulators of GTP binding to human HRas wildtype; AID 759; P01112; GST-Ras wt beads, Bodipy-FL-GTP binding, flow cytometry; actives lie on both sides; 190,000 compounds, 0.14% hits; GTP binding activity, % at 10 µM;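 active = GTP binding activity at least 20% away from the 100% baseline, either lowered as inhibitor or raised as activator; inconclusive = flagged as likely green fluorescent, judged across all proteins in the well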
Target sequence (P01112 whole entry, looked up): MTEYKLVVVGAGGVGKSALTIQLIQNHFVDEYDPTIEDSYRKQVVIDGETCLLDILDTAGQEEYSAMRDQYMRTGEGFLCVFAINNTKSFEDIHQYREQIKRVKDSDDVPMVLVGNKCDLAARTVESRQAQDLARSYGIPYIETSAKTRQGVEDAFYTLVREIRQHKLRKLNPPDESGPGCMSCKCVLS
Rab7 wt modul: alters GTP binding to wildtype dog Rab7; GST-Rab7 beads, fluorescent GTP binding, flow cytometry; actives lie on both sides; untreated = 100%, excess cold GTP = 0%; GTP binding activity (percent of control), % at 10 µM; 190,000 compounds, 0.055% hits;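 active = fluorescent GTP binding to Rab7 beads changed by at least 20 points from the 100% baseline, either direction, mostly lower; inconclusive = compound itself probably fluorescent, or too few beads counted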;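 note: median green fluorescence of bound Bodipy-FL-GTP per Rab7 bead population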
Rab2A wt mod: changes GTP binding to wildtype dog Rab2A, up or down. P61105. GST-Rab2 wt beads, Bodipy-GTP binding, flow cytometry. GTP binding activity, % at 10 µM. 190,000 compounds, 0.19% hits. AID 760;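 active = GTP binding activity at least 20 points away from 100%, either lowered or raised; inconclusive = signal likely due to the compound's own green fluorescence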
Rac1 wt modul: human Rac1 wildtype GTP binding, inhibitors and activators; GST-Rac1 beads, fluorescent GTP binding, flow cytometry; actives lie on both sides; 0 = cold GTP competed, 100 = untreated; 190,000 compounds, 0.27% hits; GTP binding activity (% of control), % at 10 µM;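 active = GTP binding activity at least 20 points away from the 100% control level, either lower or higher; inconclusive = compound flagged as likely green fluorescent, judged across all proteins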
Rac1 mut GTP: alters GTP binding to activated mutant human Rac1; GST-Rac1 activated beads, fluorescent GTP binding, flow cytometry; actives lie on both sides; 100% means binding = to untreated wells; percent activity (GTP binding), % at 10 µM; 190,000 compounds, 0.11% hits; AID 764;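 active = GTP binding at least 20 percentage points away from the 100% baseline, in either direction, so actives lie on both sides; inconclusive = Compound likely fluorescent itself, or too few beads counted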
Each line names hits and unclear results; the compound was inactive in the other large screens; [ ] = remark or other dose.

CN1C(=O)N(C)c2ccc(C=O)c3cccc1c23	Rac1 wt modul 77.0
Cc1ccc(C)c(CSc2ncccc2C(=O)O)c1	Cdc42 wt 132.0[activator], Rac1 wt modul 144.0[activator], Rac1 mut GTP 126.0[activator]
O=C(COC(=O)/C=C/c1cccs1)Nc1ccccc1Cl	none
O=C(c1cncc(Br)c1)N1CCc2ccccc2C1	none
CCOc1ccc(Cn2c3ccc(OC)cc3c3nc4ccccc4nc32)cc1	Rab7 wt modul inconclusive, Rab2A wt mod 130.0[activator], Rac1 wt modul 124.0[activator]
Cc1cc(C(=O)Nc2cccc(S(=O)(=O)N3CCCCC3)c2)c2ccccc2n1	none
O=C(CCS(=O)(=O)c1cccc2nonc12)N1CCCc2ccccc21	none
CNc1ncc(C(=O)c2ccc(Br)cc2)s1	Rac1 wt modul 121.0[activator]
COc1cc2[nH]c(=S)nc(NCC3CCCO3)c2cc1OC (configuration not stated)	Cdc42 wt 74.0, Rac1 wt modul 74.0
Nc1nc(CN2CCN(c3ccccc3F)CC2)nc(N2CCCc3ccccc32)n1	Cdc42 wt 79
CNc1ncc(C(=O)c2ccccc2)s1	none
Cc1ccc(C(=O)COC(=O)c2ccc3c(c2)C(=O)N(c2cccc4ncccc24)C3=O)cc1	Cdc42 wt 77.0, HRas wt GTP 76.0, Rab2A wt mod 71.0, Rac1 wt modul 71.0, Rac1 mut GTP 75.0
CC(C)C(NCc1c(Cl)cccc1Cl)C(=O)O (configuration not stated)	Rac1 wt modul 124.0[activator]
O=C(O)c1ccccc1SCc1ccc2c(c1)OCO2	Cdc42 wt 135[activator], HRas wt GTP 123[activator], Rab7 wt modul 121[activator], Rab2A wt mod 127[activator], Rac1 wt modul 135[activator], Rac1 mut GTP 127[activator]
Cn1c(=O)c2c(nc(OCc3cccnc3)n2Cc2c(F)cccc2Cl)n(C)c1=O	none
Cc1ccc(/C([O-])=C(/C(=S)NCc2ccccc2)[n+]2ccccc2)cc1[N+](=O)[O-]	none
CN1CCS/C1=C/C=C1/SC(=S)N(Cc2ccccc2)C1=O	none
NC(N)=NS(=O)(=O)c1ccc(NC(=S)NC(=O)c2ccc3c(c2)OCO3)cc1	Rac1 wt modul 123[activator]
CCOC(=O)c1ccccc1NC(=O)/C(C)=C/C(=O)O	none
CCOc1ccc(S(=O)(=O)Nc2ccc(O)c(Sc3ncn[nH]3)c2)cc1	none
O=Nc1c(O)[nH]c2ccc(F)cc12	none
Cc1sc2nc3c(SC(C)C(=O)O)cc(C(=O)c4ccccc4O)cn3c(=O)c2c1C (configuration not stated)	Rac1 wt modul 75.0
Cc1nc2nc(SCC(=O)NCCN3CCOCC3)nn2c(C)c1Cc1ccccc1	none
O=C(Nc1sc2c(c1C(=O)O)CCCCC2)c1ccccc1	Cdc42 wt 78, Rac1 mut GTP 77
Cc1ccc(C)c(N2CCN(C(=O)CN(C)S(=O)(=O)c3ccc4c(c3)CCC(=O)N4)CC2)c1	Cdc42 wt 76.0, Rab2A wt mod 77.0, Rac1 wt modul 79.0
Cc1cc(C)n2nc(SCC(=O)Nc3ccccc3)nc2n1	none
CCC(SC1=N/C(=C/c2ccccc2)C(=O)N1c1ccccc1)C(=O)Nc1cc(C)on1 (configuration not stated)	none
CC(C)NC(=O)c1ccccc1NC(=O)Cc1ccc(Br)cc1	none
COc1cc(-c2cc(=O)c3c(O)cc(O)cc3o2)ccc1O	Rac1 wt modul 78.0
O=C(O)CCCN1C(=O)/C(=C\c2ccco2)SC1=S	none
CCOC(=O)c1c(NC(=O)C(=O)N/N=C/c2ccc(O)c(OC)c2)sc2c1CCCCC2	Cdc42 wt 61
Cc1nnc2ccc(-c3cccc(NC(=O)c4ccco4)c3)nn12	Cdc42 wt 64, HRas wt GTP 65, Rab7 wt modul 77, Rab2A wt mod 63, Rac1 wt modul 56, Rac1 mut GTP 75
NC(=S)N=Nc1c(O)[nH]c2ccc(F)cc12	HRas wt GTP 76, Rab2A wt mod 74, Rac1 wt modul 76
O=C(Nc1ccc(Cl)cc1)N(Cc1cccs1)Cc1cccs1	none
O=c1[nH]c(N/N=C\c2ccc(F)cc2)nc2ccccc12	none
CCOc1ccc2nc(SC3CC(=O)N(c4ccc(OC)cc4)C3=O)sc2c1 (configuration not stated)	none
O=C(Cn1nc(-c2ccccc2)c2ccccc2c1=O)Nc1cccc(O)c1	none
Cc1cc(N=NC(=O)c2ccccc2O)c2ccccc2c1O	Cdc42 wt 76, Rab2A wt mod 78, Rac1 wt modul 74
CCOC(=O)c1nn(-c2ccccc2)c(=O)cc1SC(C)C	Rab2A wt mod 63.0
O=C(Nc1nccs1)c1ccc(-c2cccc([N+](=O)[O-])c2)o1	Rac1 wt modul 76
COC(=O)c1ccccc1NC1CC(=O)N(c2c(C)cccc2C)C1=O (configuration not stated)	none
O=C(OCCN1CCCCC1)c1cc2ccccc2o1	Rac1 wt modul 123.0[activator]
O=C(COC(=O)c1ccc2c(c1)C(=O)N(c1cccc3ncccc13)C2=O)c1ccc(Cl)cc1	none
CC(C)c1nc2sc3c(=O)[nH]c(=S)[nH]c3c2c2c1CCC2	none
CCc1ccccc1NC(=O)N1C2CCCC1CC(NC(C)=O)C2 (configuration not stated)	Cdc42 wt 126[activator], Rac1 wt modul 139[activator]
COc1cc(NS(=O)(=O)c2ccc(N)cc2)nc(OC)n1	none
CN1CCN(S(=O)(=O)c2cccc(C(=O)Nc3sc4c(c3C(N)=O)CCCC4)c2)CC1	Cdc42 wt 79.0, Rab2A wt mod 77.0, Rac1 wt modul 72.0
CN(C(=O)CSc1nnc(-c2ccccc2)o1)c1c(N)n(Cc2ccccc2)c(=O)[nH]c1=O	none
CC(C)OC(=O)/C(C#N)=C/c1c[nH]c2ccccc12	none
COC(=O)C1=C(C)OC(N)=C(C#N)C1C1CCCCC1 (configuration not stated)	none
